# Active and inactive are the calls of the source.
# Test system: XIP peptide (Xip251-270) binding
# Experiment: small-molecule binders of XIP peptide, primary screen, biochemical, small-molecule microarray, fluorescence 635/667 nm, 0.1 µg/mL protein (AID 1182)
# Settings: fluorescent protein binding, 635 nm, higher = more signal, called active from +8 up or from −8 down
row,SMILES,composite z-score
1,C=C(COC)/C(=C/C[C@H](OC(=O)c1ccncc1)c1ccc(CO)o1)c1cc(C(=O)OC)ccc1OC,-0.222 (inactive)
2,CS(=O)(=O)CCOC(=O)C1=CC(CCCO)=CC(c2cccs2)N(Cc2cccc(OC(F)(F)F)c2)C=C1C(=O)OCCS(C)(=O)=O (configuration not stated),1.17 (inactive)
3,CCCNC(=O)[C@@H]1c2ccccc2C(=O)N(Cc2ccccc2Cl)[C@H]1c1ccc(CO)cc1,-0.101 (inactive)
4,CCc1cccc(NC(=O)O[C@H]2[C@H](OC(=O)Nc3ccc4c(c3)OCO4)[C@@H](OC(=O)Nc3ccc4c(c3)OCO4)[C@@H](OC)O[C@@H]2CO)c1,0.0979 (inactive)
5,COC(=O)[C@@]1(Cc2ccc(OC)cc2)[C@H]2c3cc(C(=O)N4CCCC4)n(Cc4cc(F)c(F)c(F)c4)c3C[C@H]2CN1C(=O)c1ccccc1,0.902 (inactive)
6,CN(C)C(=O)[C@@]1(Cc2ccccc2)N=C(c2ccc(OCCCO)cc2)O[C@H]1c1ccccc1CN=[N+]=[N-],2.74 (inactive)
7,COc1ccc([Si](C)(C)[C@@H]2[C@@H](CCO)O[C@]3(C(=O)N(Cc4ccc(NC(C)=O)cc4)c4ccccc43)[C@H]2C)cc1,0.935 (inactive)
8,O=C1O[C@@H](c2ccccc2)[C@@H](c2ccccc2)N2[C@@H](c3ccc(O)cc3)[C@]3(C(=O)Nc4ccccc43)[C@@H](C(=O)O)[C@H]12,1.27 (inactive)
9,O=C1c2ccccc2[C@@]2(Cc3ccccc3N(C3CC3)C2=O)[C@H](c2ccc(CO)cc2)N1Cc1ccccc1C(F)(F)F,-0.27 (inactive)
10,O[C@@H](Cc1ccccc1)[C@H]1C2C=CCCC(c3ccccc3)=C2CN1Cc1cccc(Cl)c1 (some centres not stated),-0.241 (inactive)

# Test system: XIP peptide (Xip251-270)
# Experiment: small-molecule binders of XIP peptide, primary screen, biochemical, small-molecule microarray, fluorescence 635/667 nm, 0.5 µg/mL protein (AID 1183)
# Settings: small-molecule microarray binding, fluorescence 635 nm; higher = more signal
row,SMILES,composite z-score
1,CCCC=C(CCC)[C@@H](NC(=O)c1ccc(-c2ccccc2)cc1)c1ccc(C(=O)OC)cc1,0.0922
2,COC(=O)[C@@]1(Cc2ccccc2)[C@H]2c3cc(C(=O)N4CCCC4)n(Cc4ccccn4)c3C[C@H]2CN1C(=O)c1ccccc1,0.91
3,O=C(CS)NCCCCCNC(=O)[C@@H]1C[C@@H]2C(=O)N[C@@H](Cc3ccccc3)C(=O)N2[C@@H]1c1ccc(O)cc1,0.562
4,CC(C)C[C@@H]1NC(=O)[C@H]2C[C@@H](C(=O)NCCCCCCN(C)C)[C@@H](c3cccc(OCCO)c3)N2C1=O,0.905
5,COCCCNC(=O)[C@@]1(CCS(=O)(=O)c2ccccc2)N=C(c2ccc(OCCCO)cc2)O[C@H]1c1ccccc1,0.875
6,Cc1ccc(S[C@]2(C(=O)NCC(F)(F)F)CC(=O)N(Cc3ccccc3Cl)[C@@H]2c2ccc(CO)cc2I)cc1,0.426
7,O=C1O[C@@H](c2ccccc2)[C@@H](c2ccccc2)N2[C@@H](c3ccc(OCCO)cc3)[C@]3(C(=O)Nc4ccc(C#CCCO)cc43)[C@@H](C(=O)N3CCCCCCC3)[C@H]12,0.883
8,CCOC(=O)C1=CCC(c2cc3ccccc3[nH]2)NC1 (configuration not stated),-0.753
9,O=C1NC(=O)C2C1C=CC(C(O)Cc1ccccc1)N2Nc1ccccn1 (configuration not stated),0.804
10,C#C[C@@H]1Oc2ccccc2S(=O)(=O)N2CCC[C@H]12,-0.149
11,COc1ccc([Si](C)(C)[C@H]2[C@H](CCO)O[C@@]3(C(=O)N(Cc4cccc(NC(=O)[C@H](C)O)c4)c4ccccc43)[C@@H]2C)cc1,0.618
12,C=CCOC(=O)[C@H]1[C@@H]2C(=O)O[C@@H](c3ccccc3)[C@@H](c3ccccc3)N2[C@@H](c2ccc(OCCOC(=O)[C@H]3C[C@H]4C(=O)N5CCC[C@H]5C(=O)N4[C@H]3c3cccc(OCCO)c3)cc2)[C@]12C(=O)Nc1ccc(I)cc12,0.829
13,C=C(/C(=C/C[C@@H](OC(=O)c1ccncc1)c1ccc(OCCO)cc1)c1cnc2ccccc2c1)C(C)C,0.565
14,O=C1C[C@]2(c3ccc([N+](=O)[O-])cc3)C(=O)N(CCN3CCOCC3)c3cc(CO)ccc3[C@H]2N1CC12CC3CC(CC(C3)C1)C2,-0.307
15,CC(C)C[C@@H]1NC(=O)[C@H]2C[C@@H](C(=O)O)[C@@H](c3ccc(O)cc3)N2C1=O,0.86
16,COCCOC(=O)N1C(=O)[C@@]2(c3cc(C#Cc4ccc(OC)cc4)ccc31)[C@H](c1ccc(O)cc1)N1[C@H](c3ccccc3)[C@H](c3ccccc3)OC(=O)[C@H]1[C@@H]2C(N)=O,0.754
17,CC(C)NC(=O)[C@@]1(C)c2ccccc2C(=O)N(Cc2cc(F)cc(C(F)(F)F)c2)[C@H]1c1ccc(CO)cc1,0.863

# Source: PubChem BioAssay
